Results: PubChem BioAssay
For some assays here: Results with a measured potency or affinity are listed apart. Calls of active or inactive are those of the source. Unless noted, the rule behind the calls is not given here.

Assays:
[1] = antimalarial activity against Dd2 strain (AID 2302;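 active = growth inhibition above 50% at the single 2 µM test dose, taken to imply half-maximal potency below 2 µM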;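 note: 0% = DMSO untreated growth and 100% = chloroquine plus artemisinin killed control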); conditions: P. falciparum Dd2 in RBCs, LDH growth readout, 72 h; at 2 µM; active compounds read high
[2] = human hepatoma cell viability loss – ATP luminescence, cytotoxicity control for P. falciparum antimalarial project, primary screen (AID 2303;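 active = inhibition above 50%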;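 note: 0% = DMSO wells and 100% = digitonin-killed cells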); conditions: HepG2 viability, 24-48 h, at 10 µM, active compounds read high
[3] = target: L-lactate dehydrogenase (Plasmodium falciparum (isolate CDC / Honduras)) (UniProt Q27743); assay: PfLDH activity inhibition – cell lysate, 3D7 strain, counter-screen for P. falciparum growth inhibition project (AID 2304);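 note: 0% = vehicle and 100% = reference inhibitor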; conditions: P. falciparum 3D7 crude extract, LDH APAD/NBT absorbance; at 2 µM; active compounds read high
Sequence of L-lactate dehydrogenase (Plasmodium falciparum (isolate CDC / Honduras)) (Q27743 whole entry, looked up): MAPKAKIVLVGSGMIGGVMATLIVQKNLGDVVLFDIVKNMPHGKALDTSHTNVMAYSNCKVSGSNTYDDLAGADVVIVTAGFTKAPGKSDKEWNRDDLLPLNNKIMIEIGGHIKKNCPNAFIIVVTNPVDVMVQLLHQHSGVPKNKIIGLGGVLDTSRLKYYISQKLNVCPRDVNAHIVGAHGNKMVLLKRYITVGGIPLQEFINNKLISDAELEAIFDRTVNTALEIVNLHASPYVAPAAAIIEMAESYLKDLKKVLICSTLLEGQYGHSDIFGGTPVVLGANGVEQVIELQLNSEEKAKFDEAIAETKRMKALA

[4] = inhibition of 3D7 malaria parasite growth – strain 3D7 (AID 2306);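 note: 0% = DMSO wells and 100% = chloroquine plus artemisinin control wells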; conditions: P. falciparum 3D7 erythrocytic growth, LDH absorbance, 72 h; at 2 µM; active compounds read high
[5] = target: Calcium-dependent protein kinase 1 (Plasmodium falciparum (isolate 3D7)) (UniProt P62344); assay: PfCDPK1 kinase inhibitors, biochemical, TCAMS library (AID 1159585; cut-off not given, nearly all actives have IC50 up to about 0.98 µM;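 note: inhibitors leave more ATP so luminescence rises with inhibition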); conditions: recombinant PfCDPK1, Kinase-Glo ATP depletion luminescence
Sequence of Calcium-dependent protein kinase 1 (Plasmodium falciparum (isolate 3D7)) (P62344 whole entry, looked up): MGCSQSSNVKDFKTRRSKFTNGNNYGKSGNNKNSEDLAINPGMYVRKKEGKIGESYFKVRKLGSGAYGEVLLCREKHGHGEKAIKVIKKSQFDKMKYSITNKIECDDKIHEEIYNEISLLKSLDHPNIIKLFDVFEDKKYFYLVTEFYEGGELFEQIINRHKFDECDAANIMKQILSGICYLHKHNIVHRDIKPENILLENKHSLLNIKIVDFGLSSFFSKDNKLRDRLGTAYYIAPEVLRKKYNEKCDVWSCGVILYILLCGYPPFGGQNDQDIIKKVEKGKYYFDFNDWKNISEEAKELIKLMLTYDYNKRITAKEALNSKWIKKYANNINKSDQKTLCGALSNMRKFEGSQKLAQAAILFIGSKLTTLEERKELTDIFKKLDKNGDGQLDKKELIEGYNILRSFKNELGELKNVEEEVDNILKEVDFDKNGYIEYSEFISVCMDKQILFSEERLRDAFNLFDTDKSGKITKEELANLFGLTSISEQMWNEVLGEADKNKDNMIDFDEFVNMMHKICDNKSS

[6] = target: Plasmodium falciparum protein kinase 6 (PK6, PF3D7_1337100) (UniProt Q8IDW1); assay: PfPK6 kinase inhibitors, biochemical, TCAMS library (AID 1159586); conditions: recombinant PfPK6, Kinase-Glo ATP depletion luminescence
Sequence of Plasmodium falciparum protein kinase 6 (PK6, PF3D7_1337100) (Q8IDW1 1-305): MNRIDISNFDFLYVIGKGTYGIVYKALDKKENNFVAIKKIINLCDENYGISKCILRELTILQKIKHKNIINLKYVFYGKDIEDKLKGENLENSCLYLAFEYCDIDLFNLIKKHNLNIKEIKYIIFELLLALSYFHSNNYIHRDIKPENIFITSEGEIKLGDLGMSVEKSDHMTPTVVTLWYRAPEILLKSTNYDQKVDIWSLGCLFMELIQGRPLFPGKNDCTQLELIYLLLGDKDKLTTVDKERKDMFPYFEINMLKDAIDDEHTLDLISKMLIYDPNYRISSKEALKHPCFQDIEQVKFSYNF

[7] = target: Protein kinase 7 (PK7), Plasmodium falciparum 3D7 (PF3D7_0213400) (UniProt Q7YTF7); assay: inhibition of Plasmodium PK7 catalytic activity – biochemical, TCAMS antimalarial set, Kinase-Glo luminescence (AID 1159587); conditions: recombinant PfPK7, Kinase-Glo ATP depletion luminescence
Sequence of Protein kinase 7 (PK7), Plasmodium falciparum 3D7 (PF3D7_0213400) (Q7YTF7 1-343): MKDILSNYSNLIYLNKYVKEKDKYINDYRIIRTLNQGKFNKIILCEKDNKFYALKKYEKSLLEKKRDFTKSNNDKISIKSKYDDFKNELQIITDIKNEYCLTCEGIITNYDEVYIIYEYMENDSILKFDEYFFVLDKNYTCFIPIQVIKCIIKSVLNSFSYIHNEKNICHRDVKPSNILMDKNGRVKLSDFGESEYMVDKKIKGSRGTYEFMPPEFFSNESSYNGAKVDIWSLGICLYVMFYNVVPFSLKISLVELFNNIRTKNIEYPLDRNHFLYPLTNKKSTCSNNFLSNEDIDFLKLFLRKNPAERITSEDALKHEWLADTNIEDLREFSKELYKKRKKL

[8] = target: Calcium-dependent protein kinase 4 (Plasmodium falciparum (isolate 3D7)) (UniProt Q8IBS5); assay: PfCDPK4 kinase inhibitors, biochemical, TCAMS library (AID 1159588; cut-off not given, nearly all actives have IC50 up to about 0.91 µM); conditions: recombinant PfCDPK4, Kinase-Glo ATP depletion luminescence
Sequence of Calcium-dependent protein kinase 4 (Plasmodium falciparum (isolate 3D7)) (Q8IBS5 whole entry, looked up): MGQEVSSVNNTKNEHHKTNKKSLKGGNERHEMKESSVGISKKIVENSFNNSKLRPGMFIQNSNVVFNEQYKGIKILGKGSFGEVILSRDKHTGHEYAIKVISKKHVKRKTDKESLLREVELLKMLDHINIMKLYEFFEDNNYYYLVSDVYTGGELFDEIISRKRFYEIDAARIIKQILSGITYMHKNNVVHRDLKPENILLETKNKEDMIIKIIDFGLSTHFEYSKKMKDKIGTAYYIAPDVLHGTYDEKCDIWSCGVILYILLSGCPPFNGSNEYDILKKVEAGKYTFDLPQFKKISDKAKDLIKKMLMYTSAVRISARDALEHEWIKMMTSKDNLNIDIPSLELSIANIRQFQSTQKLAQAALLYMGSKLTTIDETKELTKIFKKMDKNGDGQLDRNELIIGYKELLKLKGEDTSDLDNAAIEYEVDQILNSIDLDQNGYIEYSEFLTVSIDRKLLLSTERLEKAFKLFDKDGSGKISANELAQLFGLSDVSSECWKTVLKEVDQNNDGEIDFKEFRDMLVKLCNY

O=C(/C=C/c1ccc(Cl)c(Cl)c1)NCCCCCN1CCC(NC(=O)Nc2cccc(Cl)c2F)CC1
active: inhibition [2] 75% | growth inhibition [4] 101%
inactive: growth inhibition [1] 30% | inhibition [3] 4% | outcome [5] | outcome [6] | outcome [7] | outcome [8]

COc1ccccc1C1CC(c2ccccc2)=NN1C(=O)c1ccco1 (stereo not given)
inactive: inhibition [2] 12% | inhibition [3] -2% | outcome [5] | outcome [6] | outcome [7] | outcome [8]
active: growth inhibition [1] 95% | growth inhibition [4] 97%

Nc1nc(N)c2c(ccc3c2ccn3Cc2ccc(-c3ccccc3)cc2)n1
inactive: inhibition [3] 4% | outcome [5] | outcome [6] | outcome [7] | outcome [8]
active: growth inhibition [1] 93% | inhibition [2] 100% | growth inhibition [4] 98%

CN1CCCC1CCNc1ncc2c(-c3ccc(NC(=O)Nc4cc(C(F)(F)F)ccc4F)c(F)c3)nn(C)c2n1 (stereo not given)
active: growth inhibition [1] 90% | inhibition [2] 100% | growth inhibition [4] 99%
inactive: inhibition [3] 1% | outcome [5] | outcome [6] | outcome [7] | outcome [8]

CN(C)C=Nc1ccc(OCCCCCCOc2ccc(N=CN(C)C)cc2)cc1
inactive: inhibition [2] 26% | inhibition [3] 6% | outcome [5] | outcome [6] | outcome [7] | outcome [8]
active: growth inhibition [1] 94% | growth inhibition [4] 101%

c1cncc(-c2cc(N3CCCCC3)nc(-c3ccncc3)n2)c1
active: growth inhibition [4] 99%
inactive: growth inhibition [1] 46% | inhibition [2] 18% | inhibition [3] 2% | outcome [5] | outcome [6] | outcome [7] | outcome [8]

CCc1c[nH]c2c(N3CCCC3=O)cc(C(=O)N[C@@H](Cc3ccccc3)[C@H](O)CNC(C)(C)CCCC(C)C)cc12
active: growth inhibition [1] 97% | growth inhibition [4] 96%
inactive: inhibition [2] 22% | inhibition [3] 1% | outcome [5] | outcome [6] | outcome [7] | outcome [8]

O=C(COc1ccccc1)Nn1cnc2ccccc21
inactive: growth inhibition [1] -3% | inhibition [2] 2% | inhibition [3] 3% | outcome [5] | outcome [6] | outcome [7] | outcome [8]
active: growth inhibition [4] 91%

CC(=O)c1cccc(NC(=O)C2c3ccccc3C(=O)N(CC(C)C)C2c2cccs2)c1 (stereo not given)
inactive: inhibition [2] 11% | inhibition [3] -2% | outcome [5] | outcome [6] | outcome [7] | outcome [8]
active: growth inhibition [1] 100% | growth inhibition [4] 100%

O=C(Nc1ccc(CCN2CCC(c3nc(COCC(F)(F)F)c(-c4ccccc4)o3)CC2)cc1)c1ccc(F)cc1
inactive: growth inhibition [1] 3% | inhibition [2] 9% | inhibition [3] 3% | outcome [5] | outcome [6] | outcome [7] | outcome [8]
active: growth inhibition [4] 86%

c1cc(CN2CCC(CCN3CCCCC3)CC2)cc(-c2csc(-c3nc4ccccc4[nH]3)c2)c1
inactive: inhibition [3] -3% | outcome [5] | outcome [6] | outcome [7] | outcome [8]
active: growth inhibition [1] 99% | inhibition [2] 89% | growth inhibition [4] 99%

Cc1ccc(-c2cc(C(=O)Nc3ccc(S(=O)(=O)N4CCCC(C)C4)cc3)[nH]n2)c(O)c1 (stereo not given)
active: growth inhibition [1] 99% | growth inhibition [4] 102%
inactive: inhibition [2] 32% | inhibition [3] -4% | outcome [5] | outcome [6] | outcome [7] | outcome [8]

CCCCC(=O)Nc1ccc(Nc2nc(C)cc(N3CCCC3)n2)cc1
inactive: inhibition [2] 38% | inhibition [3] 4% | outcome [5] | outcome [6] | outcome [7] | outcome [8]
active: growth inhibition [1] 67% | growth inhibition [4] 101%

Cc1[nH]nc2cc(Nc3nccc(Nc4ccc(Oc5ccccc5)cc4)n3)ccc12
active: growth inhibition [1] 98% | growth inhibition [4] 101%
inactive: inhibition [2] 8% | inhibition [3] -7% | outcome [5] | outcome [6] | outcome [7] | outcome [8]

O=C(NCCCCN1CCC(c2ccc(C(F)(F)F)cc2C(F)(F)F)CC1)c1ccc(NC(=O)c2ccc(Cl)cc2)cc1
active: growth inhibition [1] 59% | growth inhibition [4] 99%
inactive: inhibition [2] 4% | inhibition [3] 7% | outcome [5] | outcome [6] | outcome [7] | outcome [8]

COc1cc(Cc2cnc(N)nc2N)ccc1OCC(=O)Nc1ccc(C)cc1
active: growth inhibition [4] 95%
inactive: growth inhibition [1] 18% | inhibition [2] 10% | inhibition [3] -2% | outcome [5] | outcome [6] | outcome [7] | outcome [8]

COc1cc(NC(=O)N2CCc3ccc(OCCC4CCCN4C)cc32)cc(C(F)(F)F)c1 (stereo not given)
inactive: growth inhibition [1] 42% | inhibition [2] 5% | inhibition [3] 3% | outcome [5] | outcome [6] | outcome [7] | outcome [8]
active: growth inhibition [4] 101%

COc1ccc(C(=O)Nc2cc(Cl)c3c(c2)C2CCCN2CC3)cc1C(F)(F)F (stereo not given)
active: growth inhibition [4] 99%
inactive: growth inhibition [1] 33% | inhibition [2] 35% | inhibition [3] -1% | outcome [5] | outcome [6] | outcome [7] | outcome [8]

CCCc1ccccc1Nc1nc(C)cc(N(CC)CCCN2CCCCC2)n1
inactive: growth inhibition [1] 49% | inhibition [2] 27% | inhibition [3] -3% | outcome [5] | outcome [6] | outcome [7] | outcome [8]
active: growth inhibition [4] 98%

CCOc1cc(C(=O)NC2CCN(Cc3ccccc3)CC2)ccc1-c1nc2cc(Cl)c(F)cc2[nH]1
inactive: inhibition [2] 13% | inhibition [3] 4% | outcome [5] | outcome [6] | outcome [7] | outcome [8]
active: growth inhibition [1] 51% | growth inhibition [4] 101%

C[C@@H](NCCc1cccc(Cl)c1)[C@@H](O)c1ccc(OCCCCCCOc2ccc([C@H](O)[C@@H](C)NCCc3cccc(Cl)c3)cc2)cc1
active: growth inhibition [1] 100% | inhibition [2] 96% | growth inhibition [4] 100%
inactive: inhibition [3] -1% | outcome [5] | outcome [6] | outcome [7] | outcome [8]

O=C(/C=C/c1ccc(Cl)c(Cl)c1)NCCCCCN1CCC(NC(=S)Nc2ccc(Cl)cc2)CC1
active: inhibition [2] 62% | growth inhibition [4] 99%
inactive: growth inhibition [1] 41% | inhibition [3] -1% | outcome [5] | outcome [6] | outcome [7] | outcome [8]

CN1CCC(NCc2ccc(S(=O)(=O)Nc3ccc(Oc4cccc(Cl)c4)cc3)cc2)CC1
inactive: growth inhibition [1] 5% | inhibition [2] 47% | inhibition [3] 0% | outcome [5] | outcome [6] | outcome [7] | outcome [8]
active: growth inhibition [4] 99%

CC(NC(=O)NC1CCC(CCN2CCCc3ccccc32)CC1)c1cccc2ccccc12 (stereo not given)
active: growth inhibition [1] 83% | growth inhibition [4] 90%
inactive: inhibition [2] -4% | inhibition [3] -1% | outcome [5] | outcome [6] | outcome [7] | outcome [8]

Cc1ccc(N2CCc3c(-c4cc5cccnc5nc4C)cc(C)nc32)c(Cl)c1
inactive: inhibition [2] -14% | inhibition [3] 3% | outcome [5] | outcome [6] | outcome [7] | outcome [8]
active: growth inhibition [1] 90% | growth inhibition [4] 96%

CC1(C)N=C(N)N=C(N)N1OCc1ccc2ccccc2c1
inactive: inhibition [3] -9% | outcome [5] | outcome [6] | outcome [7] | outcome [8]
active: growth inhibition [1] 97% | inhibition [2] 65% | growth inhibition [4] 94%

Cc1cc(NCC(C)C)c2[nH]nc(-c3ccccc3)c2n1
active: growth inhibition [4] 99%
inactive: growth inhibition [1] 30% | inhibition [2] 9% | inhibition [3] 2% | outcome [5] | outcome [6] | outcome [7] | outcome [8]

CCN1CCN(CCCNc2c3ccc(Cl)cc3nc3ccc(OC)cc23)CC1
active: growth inhibition [1] 100% | growth inhibition [4] 97%
inactive: inhibition [2] 34% | inhibition [3] -5% | outcome [5] | outcome [6] | outcome [7] | outcome [8]

O=C(/C=C/c1ccc(Cl)cc1)NCCCCCN1CCC(c2c[nH]c3ccccc23)CC1
active: growth inhibition [4] 99%
inactive: growth inhibition [1] 15% | inhibition [2] 42% | inhibition [3] 7% | outcome [5] | outcome [6] | outcome [7] | outcome [8]

O=C1CCCN1CCCNCc1ccc(-c2cccc(-c3nc4ccccc4[nH]3)c2)cc1
inactive: growth inhibition [1] 0% | inhibition [2] 19% | inhibition [3] -5% | outcome [5] | outcome [6] | outcome [7] | outcome [8]
active: growth inhibition [4] 96%

Cc1oc(-c2cccc(Oc3ccccc3)c2)nc1CN(Cc1cnn(C)c1)C(C)C
inactive: inhibition [2] 22% | inhibition [3] 2% | outcome [5] | outcome [6] | outcome [7] | outcome [8]
active: growth inhibition [1] 61% | growth inhibition [4] 89%

CCN(CCCN1CCCCC1)c1cc(C)nc(Nc2cc(Cl)cc(Cl)c2)n1
inactive: inhibition [2] 34% | inhibition [3] -3% | outcome [5] | outcome [6] | outcome [7] | outcome [8]
active: growth inhibition [1] 99% | growth inhibition [4] 100%

Cc1cc(=O)[nH]c(-n2nc(C)cc2NC(=O)C(c2ccccc2)c2ccccc2)n1
inactive: inhibition [2] 31% | inhibition [3] -1% | outcome [5] | outcome [6] | outcome [7] | outcome [8]
active: growth inhibition [1] 77% | growth inhibition [4] 96%

O=C(Nc1cccc(C(F)(F)F)c1)c1ccc(S(=O)(=O)NC2CCN(CC3CCCCC3)C2)cc1 (stereo not given)
active: growth inhibition [4] 92%
inactive: growth inhibition [1] -3% | inhibition [2] 16% | inhibition [3] -4% | outcome [5] | outcome [6] | outcome [7] | outcome [8]

CC(C)CNCc1cccc(-c2cccc(CN(CCN(C)C)C(=O)Nc3ccccc3)c2)c1
inactive: inhibition [2] 34% | inhibition [3] 4% | outcome [5] | outcome [6] | outcome [7] | outcome [8]
active: growth inhibition [1] 62% | growth inhibition [4] 99%

CC(C)Nc1nc(NC2CCCCC2)nc(N2CCCCCCC2)n1
inactive: inhibition [2] 13% | inhibition [3] 2% | outcome [5] | outcome [6] | outcome [7] | outcome [8]
active: growth inhibition [1] 96% | growth inhibition [4] 86%

COc1cc2nc(N3CCC(CNC(=O)c4ccc(-c5ccc(C(F)(F)F)cc5)cc4)CC3)nc(N)c2cc1OC
active: growth inhibition [1] 100% | inhibition [2] 94% | growth inhibition [4] 100%
inactive: inhibition [3] 3% | outcome [5] | outcome [6] | outcome [7] | outcome [8]

O=C(NCC1CCC(C(=O)NC2CCCc3ccccc32)CC1)c1ccc(O)c(-c2ccc(Cl)c(Cl)c2)c1 (stereo not given)
inactive: inhibition [2] -5% | inhibition [3] -4% | outcome [5] | outcome [6] | outcome [7] | outcome [8]
active: growth inhibition [1] 86% | growth inhibition [4] 93%

O=C(/C=C/c1ccc(Cl)c(Cl)c1)NCCCCCN1CCC(NC(=O)Nc2cccc(Cl)c2)CC1
inactive: growth inhibition [1] 13% | inhibition [3] -1% | outcome [5] | outcome [6] | outcome [7] | outcome [8]
active: inhibition [2] 52% | growth inhibition [4] 102%

COc1ccc2nccc([C@@H](O)CN3CCC(NCc4nc5ccccc5[nH]4)CC3)c2c1
inactive: growth inhibition [1] 2% | inhibition [2] 41% | inhibition [3] 4% | outcome [5] | outcome [6] | outcome [7] | outcome [8]
active: growth inhibition [4] 92%
